This is one part of a sample in which hits are shown more often than they occur.
GluA2 TARP mod: GluA2-stargazin AMPA receptor complex modulation. 3.5% of 40,000 active. O88602+P19491. calls only at 30 µM. AID 1259245. HEK293 GluA2+stargazin, membrane potential dye (FDSS), glutamate EC50; hits were called plate by plate, in both directions;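 active means any of four per-well response measures lying three or more SD from its plate-wide compound average, in either direction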
GIRK2 act: Activates human GIRK2-containing potassium channels | P48051 | HEK293 GIRK2/NPY4 cells, thallium flux fluorescence | activation (% efficacy), % for hits at 37.5 µM | 34,000 tested, under 10 active | AID 1259324;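 active means primary screen hit, no activity in plain HEK293 cells, and in GIRK2-only cells above 5% efficacy rising with concentration; inactive means the rest, including fluorescent compounds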;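 further: efficacy is normalized control-subtracted fluorescence 15 s after thallium addition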
Of the large screens only hits and unclear results are named; the others gave an inactive call.

COc1ccc(NC(=O)Cn2cc(-c3ccccc3)c(N3CCOCC3)n2)c(OC)c1	none
COc1cc(OC)cc(C(=O)Nc2nnc(-c3cc(C)n(C)n3)o2)c1	GluA2 TARP mod active
COCC(=O)Nc1cc(-c2ccco2)nn1-c1nc(C)cc(=O)[nH]1	none
CCC/C(O)=C(\C#N)c1nc2ccccc2[nH]1	GluA2 TARP mod active
COc1ccc(CCNc2cc(C)nc3c(-c4ccccc4OC)c(C)nn23)cc1OC	none
CCOc1ccccc1C(=O)NCC(O)c1ccsc1 (stereo unspecified)	none
Cn1ccc(C(=O)N(CCN2CCOCC2)c2nc3ccccc3s2)n1	GluA2 TARP mod active
COc1ccc(Nc2cc(C)nc(-n3cc([N+](=O)[O-])cn3)n2)cc1OC	none
Cc1csc(C(=O)NCC(O)c2ccc(C(F)(F)F)cc2)c1 (stereo unspecified)	none (no result: GluA2 TARP mod)
COc1ccccc1Nc1nc(N2CCOCC2)c2ccccc2n1	GluA2 TARP mod active (no result: GIRK2 act)
CC(C)(C)n1ncc2c(=O)n(NC(=O)c3cc(Br)ccc3Cl)cnc21	GluA2 TARP mod active
Cc1cccc(Cn2cc(C(=O)Nc3cccc(C)c3C)ccc2=O)c1	none
Cc1ccc(C(CNC(=O)C(=O)NC2CC2)N(C)C)cc1 (stereo unspecified)	GluA2 TARP mod active
COc1ccc(OC)c(-c2csc(NC(=O)c3ccc(SC(C)C)cc3)n2)c1	none
CS(=O)(=O)N1CCN(C(=O)CCc2csc(NC(=O)c3ccc(F)cc3)n2)CC1	none
COC(=O)Cn1c(=O)c2c(nc3n(-c4cc(C)ccc4OC)c(C)c(C)n23)n(C)c1=O	none (no result: GIRK2 act)
Cc1sc(NC(=O)CCCS(=O)(=O)c2ccc(F)cc2)c(C#N)c1C	none (no result: GIRK2 act)
O=C(Nc1ccc(-c2cn3ccsc3n2)cc1)NC1CCCCC1	GluA2 TARP mod active
Cc1ccc(C)c(N2C(=O)N(Cc3ccc(Br)cc3F)C3CS(=O)(=O)CC32)c1 (stereo unspecified)	none (no result: GIRK2 act)
COc1cc(/C=C2\Oc3cc(O)ccc3C2=O)cc(OC)c1OC	GluA2 TARP mod active (no result: GIRK2 act)
Cc1c(C)n2c3c(=O)n(C)c(=O)n(C)c3nc2n1CCCN1CCOCC1	GluA2 TARP mod active
Cc1cn2c3c(=O)[nH]c(=O)n(C)c3nc2n1CCCN1CCOCC1	GluA2 TARP mod active
COc1cccc(CNC(=O)C2CCN(c3cc(OC)ncn3)CC2)c1	none
CCS(=O)(=O)N1CCCc2cc(NC(=O)Nc3cc(Cl)ccc3OC)ccc21	GluA2 TARP mod active
CCOC(=O)C1CCN(C(=O)Cc2csc(Nc3ccccc3)n2)CC1	none
O=C1CC(c2nc3ccccc3n2Cc2ccc(Cl)cc2)CN1c1ccccc1 (stereo unspecified)	none (no result: GIRK2 act)
Cc1ccccc1-c1ccc(N2CCC(C(=O)N3c4ccc(F)cc4CCC3C)CC2)nn1 (stereo unspecified)	none
CCOC(=O)c1c(NC(=O)c2ccn(C)n2)sc(C)c1C	none
O=C(/C=C/c1ccccc1)NCC1CCN(Cc2ccsc2)CC1	GluA2 TARP mod active
O=C(NCc1n[nH]c(=O)c2ccccc12)c1ccc(Br)o1	none
COc1ccc2sc(N(Cc3ccncc3)C(=O)c3ccccc3S(C)(=O)=O)nc2c1	none
COc1ccc(S(=O)(=O)Nc2ccc3c(c2)N(C(=O)C(C)(C)C)CC3)cc1	GluA2 TARP mod active
CCOc1cc(C)ccc1S(=O)(=O)N1CCCCC1	none (no result: GIRK2 act)
Cc1ccc(S(=O)(=O)Nc2ccccc2C(=O)Nc2ccc(C)cc2C(=O)c2ccccc2)cc1	none (no result: GIRK2 act)
CCCS(=O)(=O)N1CCCc2cc(NC(=O)NCCCc3ccccc3)ccc21	GluA2 TARP mod active
COc1cccc(CCNC(=O)CC2CCCCN2S(=O)(=O)c2ccccc2)c1 (stereo unspecified)	none (no result: GIRK2 act)
COc1ccc(S(=O)(=O)N2CCCCC2CC(=O)NCc2ccccc2Cl)cc1 (stereo unspecified)	GluA2 TARP mod active (no result: GIRK2 act)
CC(CCc1ccccc1)NC(=O)C(=O)NCc1ccc2c(c1)OCO2 (stereo unspecified)	none (no result: GIRK2 act)
Cc1ccc(S(=O)(=O)c2nc(-c3ccccc3C)oc2N2CCN(C)CC2)cc1	none
CCc1ccc(Oc2cc(N3CCC(C(=O)NCc4ccc(F)c(Cl)c4)CC3)ncn2)cc1	GluA2 TARP mod active
Cc1cc(S(=O)(=O)N2CCN(c3ccc4nncn4n3)CC2)ccc1F	none
CCCNC(=O)C(=O)Nc1c2c(nn1-c1ccc(Cl)cc1)CSC2	none (no result: GIRK2 act)
O=C(CN1C(=O)CCC1=O)Nc1c2c(nn1-c1nc3ccccc3s1)CCC2	none
COC(=O)c1sccc1S(=O)(=O)N(CC(=O)Nc1ccccc1OC)c1ccc(Cl)cc1	GluA2 TARP mod active (no result: GIRK2 act)
Cc1nc(NC(=O)Cn2c(-c3cnccn3)nc3ccccc32)sc1C(=O)N(C)C	none
N#C/C(=C\c1cccnc1)c1nc2ccccc2s1	GluA2 TARP mod active (no result: GIRK2 act)
CC(NC(=O)CCCc1nnc2c(=O)n(-c3ccc(Cl)cc3)ccn12)c1ccccc1 (stereo unspecified)	none (no result: GIRK2 act)
O=C(NCCC1=CCCCC1)C(=O)NCCN1CCOC(c2ccccc2)C1 (stereo unspecified)	none (no result: GluA2 TARP mod)
CCOc1ccc2ncc(C#N)c(Nc3ccc(OC)cc3)c2c1	none (no result: GluA2 TARP mod)
O=C(Nc1c2c(nn1-c1ccc(F)cc1)CSC2)C(=O)N1CCCC1	GluA2 TARP mod active (no result: GIRK2 act)
Cc1ccc(S(=O)(=O)c2nc(-c3ccccc3C)oc2N2CCC(C(N)=O)CC2)cc1	none
COc1ccc(OCC(=O)NCC(c2ccc(C)cc2)N2CCOCC2)cc1 (stereo unspecified)	none
CN(C)C(=O)Cc1ccc(NC(=O)Nc2ccc(Cl)c(Cl)c2)cc1	GluA2 TARP mod active
Cc1cc(C)n(-c2nc3c(c(=O)n2CC(=O)NCc2ccco2)CCCC3)n1	GluA2 TARP mod active
COc1ccc(CNC(=O)C(=O)Nc2ccc(NC(C)=O)cc2)cc1	none
COC(=O)Cc1c(C)c2ccc(OCC(=O)c3ccc(-c4ccccc4)cc3)cc2oc1=O	none (no result: GIRK2 act)
COc1ccc(-c2nnc3ccc(OCCNC(=O)c4ccccc4Cl)nn23)cc1	none
O=C(Nc1ccc2c(c1)CN(C(=O)c1ccco1)CC2)c1cnccn1	GluA2 TARP mod active
Cn1c(=O)c2c(nc3n2CC(c2ccc(F)cc2)=NN3CCN2CCOCC2)n(C)c1=O	GluA2 TARP mod active
COc1ccc(-n2nnnc2SC(C)C(=O)Nc2cccc(Cl)c2)cc1 (stereo unspecified)	none (no result: GIRK2 act)
COCC(=O)N1CCCc2ccc(NC(=O)Nc3cccc(OC)c3)cc21	none (no result: GluA2 TARP mod)
CCOCCn1c(=O)c2c(nc(-n3nc(C)cc3C)n2Cc2ccc(F)cc2)n(C)c1=O	none
CCCC(=O)Nc1ccc(C(=O)NCCNC(=O)c2ccccc2OC)cc1	none
CCN1CCN(c2nc3c(c(=O)[nH]c(=O)n3C)n2CC(O)COc2ccc(Cl)cc2)CC1 (stereo unspecified)	GluA2 TARP mod active (no result: GIRK2 act)
O=C(c1ccccc1)c1ccc(OCC(O)CN2CCN(c3ccccc3F)CC2)cc1 (stereo unspecified)	none
Cc1nc2sccn2c(=O)c1NC(=O)Nc1ccc2c(c1)OCCO2	none
Cc1noc(C2CN(C(=O)C(C)Oc3ccccc3)C2)n1 (stereo unspecified)	none
COc1ccc(-c2nsc(C(=O)NCc3ccc(F)cc3)c2N)cc1	none (no result: GluA2 TARP mod)
Cc1cccc(C(=O)N2CCN(c3nc(C)cc(N4CCCCC4)n3)CC2)c1	GluA2 TARP mod active (no result: GIRK2 act)
O=C(NCC1(O)CCc2ccccc21)Nc1cccc(C(F)(F)F)c1 (stereo unspecified)	GluA2 TARP mod active
CCOC(=O)C1=C(C)NC(=O)NC1c1cccc2ccccc12 (stereo unspecified)	none (no result: GIRK2 act)
COCC(=O)N1CCCc2ccc(NC(=O)c3snnc3C)cc21	none
COc1ccc2sc(N(CCN3CCOCC3)C(=O)c3ccc([N+](=O)[O-])o3)nc2c1	none (no result: GIRK2 act)
COc1ccc(Cl)cc1NC(=O)CSc1nc(=O)n(CCCO)c2c1CCCC2	none
